Source: ChEMBL document CHEMBL4888484, “Replenishing the malaria drug discovery pipeline: Screening and hit evaluation of the MMV Hit Generation Library 1 (HGL1) against asexual blood stage Plasmodium falciparum ,using a nano luciferase reporter read-out” (2022)
About 410 (8.5%) of roughly 4,800 compounds showed an effect of 50% or more. What follows is part of a selection rich in strong results, with near analogues and random picks from the rest.

tested on: Plasmodium falciparum; assay: Confirmatory screen in NF54 pLDH assay, in single point, at 2uM, 72h; assay type: functional, Erythrocyte; details: timepoint 72 hour

Compound | % Inhibition [%]
COc1c(Cl)cc(Cl)cc1C#N | -17
CN1CCC(Nc2ncnc3c2cnn3C)C1c1ccc(Cl)cc1 (configuration not stated) | 12
CCn1c(-c2cc(NC(=O)c3ccc4c(c3)OCO4)[nH]n2)cc2ccc(OC)cc21 | 4
COc1ccc(Cl)cc1C(=O)Nc1cc(C2CC2)nn1-c1nc(C)cc(=O)[nH]1 | 72
COC(=O)C12CCC(C(=O)NC[C@H]3CCCOC3)(CC1)CC2 | 2
c1cc([C@@H]2CN(Cc3noc(C4CC4)n3)CCO2)cs1 | 7
Cc1cc(C(=O)N[C@H]2CCS(=O)(=O)C2)nc(N(C)C)n1 | 2
Cc1cc(C)c2nc(C)cc(Nc3ccc(O)cc3)c2c1 | 103
Cc1nn(-c2nc3ccccc3[nH]2)c(O)c1CCC(C)C | 68
Cc1ccc(-c2c[n+](-c3ccc(OC(F)F)cc3)c3n2CCCCC3)cc1 | 60
COc1cc(N2CCn3c(nc4cc(Cl)ccc43)C2)ccc1NC(=O)c1ccccc1OC | -10
C[C@H](O)CNCc1ccc(Cl)cc1Cl | 1
CC1CCCN(C2(N3CCCC(C)C3)C(=O)Nc3ccc(F)cc32)C1 (configuration not stated) | 19
OCC#Cc1ncc(C(F)(F)F)cc1Cl | -19
O=C(Nc1ccn(-c2ccccc2)n1)N1CC2CCC(O)CC2C1 (configuration not stated) | -3
Fc1cccc(F)c1-n1c(CN2CCCCC2)csc1=S | -5
COc1ccccc1NC(=O)c1cnn2c3c(cnc12)CCCCC3 | 3
O=C(Nc1nc(CCc2c[nH]c3ccccc23)n[nH]1)c1cccnc1 | 12
COc1ccc(-n2ncc3c(N)c4c(nc32)CCCC4=O)cc1 | 11
Cc1cc(C)n(C(=O)CNC(=O)c2ccccn2)n1 | 14
CCOc1cccc2c1OC1(C)C(C(=O)Nc3ccc(C)cc3C)C2NC(=O)N1c1ccccc1 (configuration not stated) | -7
O=C1Nc2ccccc2[C@@]12Nc1ccccc1CO2 | 9
C#CCN(CCCc1ccccc1C)[C@H]1CCS(=O)(=O)C1 | -23

Compound | % Inhibition [%]
O=C(Cn1cnc2ccc(Cl)cc2c1=O)NCc1ccc2c(c1)OCO2 | -5
COc1ccc(NS(=O)(=O)c2ccc(NC(=O)CN(c3ccc(F)cc3)S(C)(=O)=O)cc2)cc1 | 12
CCn1cc(C#N)c(=O)c2cc(F)c(N3CCN(Cc4ccccc4)CC3)cc21 | 78
CC(=O)c1cccc(NC(=O)c2nonc2C)c1 | -11
C[C@H](NC(=O)c1ccco1)c1cc2c(cc1Br)OCCCO2 | -9
Cc1cccc(N2CCN(C(=O)CCC3=Nc4cc(C(F)(F)F)ccc4S(=O)(=O)N3)CC2)c1C | 12
CCc1c(-c2nc(CCN(C)C(=O)c3ccoc3)no2)[nH]c2ccc(C)cc12 | -19
O=C(Nc1cnc2ccccc2c1)c1ccccc1C(=O)c1ccc(F)cc1 | 94
COc1ccc(F)c(NC(=O)N(CCO)C(C)C)c1 | 10
COc1ccc(NC(=O)[C@@H](C)C2CCOCC2)cc1 | -5
O=C(Nc1nccnc1C(=O)O)c1ccc(Cl)cc1 | 14
Cn1c2cn(-c3ccc(F)cc3)c(-c3ccccc3)c2c(=O)n1-c1ccccc1 | 6
Cc1ccc(NC(=O)Cn2c(C)cc(=O)c3sccc32)cc1Cl | -2
CN1C(=O)[C@H](O)N(c2cccc3ccccc23)C1=O | 9
CC(=O)N[C@@H]1CN(Cc2nccn2Cc2ccccc2)C[C@H]1c1nccn1C | 12
CC(C)[C@@H]1CCc2ccccc2N1Cc1nc(N)nc(N(C)C)n1 | 6
COc1ccc(C2C(C(=O)O)c3ccccc3C(=O)N2C2CCCCC2)cc1 (configuration not stated) | -13
Cc1cc(=O)[nH]c(N2CCCCCC2)n1 | 8
Cc1c(NC(=O)N2CCC(C)C(n3ccnc3)C2)cccc1N(C)C (configuration not stated) | 7
N#Cc1cccc(CNCC2(N3CCOCC3)CCCCC2)c1 | -4
N#Cc1c(N2CCCCC2)ncc2c(=O)c3ccccc3[nH]c12 | 8
COc1cc(F)c(NCc2csc(C3CC3)n2)cc1OC | -21
CCN1C(=O)c2ccccc2N2C(=O)CC[C@@]12C(=O)Nc1cccc(OC)c1 | 96

Compound | % Inhibition [%]
COc1cc(-c2nc3ncnn3c(N)c2C#N)cc(OC)c1OC | -17
N#CCC(=O)NC1CCC(CC2CCC(NC(=O)CC#N)CC2)CC1 (configuration not stated) | -2
COc1ccc(N(C)S(=O)(=O)c2ccsc2-c2nc(-c3cccnc3)no2)cc1Cl | -2
O=C(c1cncc(Br)c1)N1CC[C@H](c2nc(C3CCOCC3)no2)C1 | 10
CCc1cccc(NC(=O)C2CCN(c3c(C)n(-c4ccccc4)c(=O)n(CC(C)C)c3=O)CC2)c1 | 5
O=C(N[C@@H](Cn1nccn1)c1ccccc1)c1cc(Br)ccc1Cl | 75
CCC(=O)OCCN1CCN(CCN(C(=O)CC)c2ccc(C3CCCC3)cc2)CC1 | 3
COc1c[nH]c(C(=O)NC2CCN(Cc3ccccc3)CC2)cc1=O | 1
Cc1cc(=O)n2ncc(C(=O)Nc3ccc(F)cc3F)c2[nH]1 | 10
O=C(Nc1ccc(N2CCOCC2)c(F)c1)OCc1ccccc1 | 2
CC(C)O[C@@H]1CCN(C[C@H](O)c2ccc(C(F)(F)F)cc2)C1 | 42
CN(C)CCCNCc1ccc(Cl)cc1Cl | -7
O=C(NCC1CC1)c1cn[nH]c1-c1ccccc1 | 1
Oc1cc(-c2ccc(F)cc2)nn1-c1nc2ccccc2[nH]1 | -11
COc1cc(CNC2CCCCC2)cc(Br)c1OCc1ccccc1Cl | 8
CCC(CC)N1CC(C(=O)NC2COc3ccc(C)cc32)CC1=O (configuration not stated) | -21
CC(C)(C)c1nc(Cn2cnc3ncc(Br)cc32)no1 | 6
CCn1cc(C(=O)N(C2CCCCC2)C2CCCCC2)c(C)n1 | -13
CCc1nc(C(=O)N2C[C@@H]3CCCN(C(=O)c4coc(CC)n4)[C@@H]3C2)co1 | 0
NC(=O)c1ccc(C(F)(F)F)n(C[C@H](O)c2cc(Cl)ccc2Cl)c1=O | 60
CC1CN(CC(=O)NCCC#N)C(C)CO1 (configuration not stated) | 1
